We go through five compounds from ChEMBL document CHEMBL1961873, “Compounds: GSK PKIS; Assays: Nanosyn kinase panel” (2012).

In general, inhibition refers to the relative decrease from the control value, in per cent.

Each structure is given as a SMILES string.

Experiment [1] deals with Mast/stem cell growth factor receptor Kit (Homo sapiens) (UniProt P10721). Particulars: at 1 µM.
For experiment [2], the system named is Mast/stem cell growth factor receptor Kit (Homo sapiens), P10721 [D816V]. Particulars: at 0.1 µM.
Experiment [3] has the same test system. To be noted: at 1 µM.
The test system of experiment [4] is Mast/stem cell growth factor receptor Kit (Homo sapiens), P10721 [T670I]. Particulars: at 0.1 µM.
The test system is the same in experiment [5]. Particulars: at 1 µM.
Experiment [6] relates to Mast/stem cell growth factor receptor Kit (Homo sapiens), P10721 [V560G]. To be noted: at 0.1 µM.
The test system is the same in experiment [7]. Particulars: at 1 µM.
The target in experiment [8] is Tyrosine-protein kinase Lck (Homo sapiens) (UniProt P06239). Particulars: at 0.1 µM.
For experiment [9] the target is unchanged. To be noted: at 1 µM.
Experiment [10] concerns the target Leukocyte tyrosine kinase receptor (Homo sapiens) (UniProt P29376). Particulars: at 0.1 µM.
For experiment [11] the target is unchanged. Particulars: at 1 µM.
The target of experiment [12] is Tyrosine-protein kinase Lyn (Homo sapiens) (UniProt P07948). To be noted: at 0.1 µM.
Experiment [13] has the same target. To be noted: at 1 µM.
Experiment [14] shares this target. Particulars: at 0.1 µM. The source holds these as a separate data set.
For experiment [15] the target is unchanged. Particulars: at 1 µM. This is another data set of the same source.
Experiment [16] addresses T1, Tyrosine-protein kinase Mer (Homo sapiens) (UniProt Q12866).
T1 sequence (whole entry): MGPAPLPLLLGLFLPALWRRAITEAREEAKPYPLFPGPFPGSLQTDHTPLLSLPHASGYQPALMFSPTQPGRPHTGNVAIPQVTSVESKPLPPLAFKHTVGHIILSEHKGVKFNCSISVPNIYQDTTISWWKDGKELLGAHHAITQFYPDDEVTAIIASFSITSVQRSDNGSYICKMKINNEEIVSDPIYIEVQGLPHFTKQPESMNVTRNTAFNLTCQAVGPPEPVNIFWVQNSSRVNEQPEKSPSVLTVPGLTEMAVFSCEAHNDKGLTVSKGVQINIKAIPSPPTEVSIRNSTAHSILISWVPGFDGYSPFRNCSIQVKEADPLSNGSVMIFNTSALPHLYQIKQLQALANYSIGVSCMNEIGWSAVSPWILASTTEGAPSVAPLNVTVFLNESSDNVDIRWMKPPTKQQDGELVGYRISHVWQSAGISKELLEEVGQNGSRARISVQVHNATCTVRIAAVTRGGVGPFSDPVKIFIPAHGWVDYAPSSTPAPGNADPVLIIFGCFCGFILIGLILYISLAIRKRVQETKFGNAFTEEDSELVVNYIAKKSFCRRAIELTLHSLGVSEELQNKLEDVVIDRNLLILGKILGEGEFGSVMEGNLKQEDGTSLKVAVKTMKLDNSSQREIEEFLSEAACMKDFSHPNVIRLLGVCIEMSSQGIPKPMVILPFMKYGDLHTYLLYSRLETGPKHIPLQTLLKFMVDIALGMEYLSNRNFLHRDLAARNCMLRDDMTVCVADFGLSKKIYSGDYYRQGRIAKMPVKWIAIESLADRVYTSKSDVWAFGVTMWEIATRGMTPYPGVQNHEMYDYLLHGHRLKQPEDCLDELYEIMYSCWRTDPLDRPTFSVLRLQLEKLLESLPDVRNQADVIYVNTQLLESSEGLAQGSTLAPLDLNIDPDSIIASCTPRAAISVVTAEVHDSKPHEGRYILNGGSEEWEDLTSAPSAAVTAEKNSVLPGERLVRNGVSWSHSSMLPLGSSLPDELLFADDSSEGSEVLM
Particulars: at 0.1 µM.

Experiment [17] has as its target T1, Tyrosine-protein kinase Mer (Homo sapiens). To be noted: at 1 µM.
The target in experiment [18] is Hepatocyte growth factor receptor (Homo sapiens) (UniProt P08581). To be noted: at 0.1 µM.
The target is the same in experiment [19]. To be noted: at 1 µM.
In experiment [20] the target is T2, Muscle, skeletal receptor tyrosine-protein kinase (Homo sapiens) (UniProt O15146).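 Also: values are mean inhibition of MuSK from the GSK PKIS kinase screening panel.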
T2 sequence (whole entry): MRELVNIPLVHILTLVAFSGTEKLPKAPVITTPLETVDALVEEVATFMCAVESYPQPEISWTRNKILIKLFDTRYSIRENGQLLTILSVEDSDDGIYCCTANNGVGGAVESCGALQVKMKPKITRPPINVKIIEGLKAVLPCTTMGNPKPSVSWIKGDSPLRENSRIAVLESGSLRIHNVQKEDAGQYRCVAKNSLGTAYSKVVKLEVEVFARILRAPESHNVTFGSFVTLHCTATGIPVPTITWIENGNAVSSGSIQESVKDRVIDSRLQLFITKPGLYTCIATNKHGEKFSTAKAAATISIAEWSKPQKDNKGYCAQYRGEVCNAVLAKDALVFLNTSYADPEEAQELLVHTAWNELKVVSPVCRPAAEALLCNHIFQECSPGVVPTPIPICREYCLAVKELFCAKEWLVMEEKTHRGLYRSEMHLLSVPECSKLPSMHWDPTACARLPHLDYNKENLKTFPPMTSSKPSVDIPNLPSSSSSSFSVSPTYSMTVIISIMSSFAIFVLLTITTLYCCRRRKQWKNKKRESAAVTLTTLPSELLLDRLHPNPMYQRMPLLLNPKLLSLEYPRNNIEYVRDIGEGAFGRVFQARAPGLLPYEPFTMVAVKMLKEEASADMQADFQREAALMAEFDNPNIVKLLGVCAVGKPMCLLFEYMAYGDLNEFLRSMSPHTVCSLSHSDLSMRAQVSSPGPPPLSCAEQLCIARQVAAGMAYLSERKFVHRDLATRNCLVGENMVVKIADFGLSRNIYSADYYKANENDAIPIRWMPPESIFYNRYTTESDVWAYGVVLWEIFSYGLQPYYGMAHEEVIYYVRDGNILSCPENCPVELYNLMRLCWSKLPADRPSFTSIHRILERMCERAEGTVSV
To be noted: at 0.1 µM.

Mast/stem cell growth factor receptor Kit (Homo sapiens), P10721 [V560G], sequence (P10721 whole entry V560G): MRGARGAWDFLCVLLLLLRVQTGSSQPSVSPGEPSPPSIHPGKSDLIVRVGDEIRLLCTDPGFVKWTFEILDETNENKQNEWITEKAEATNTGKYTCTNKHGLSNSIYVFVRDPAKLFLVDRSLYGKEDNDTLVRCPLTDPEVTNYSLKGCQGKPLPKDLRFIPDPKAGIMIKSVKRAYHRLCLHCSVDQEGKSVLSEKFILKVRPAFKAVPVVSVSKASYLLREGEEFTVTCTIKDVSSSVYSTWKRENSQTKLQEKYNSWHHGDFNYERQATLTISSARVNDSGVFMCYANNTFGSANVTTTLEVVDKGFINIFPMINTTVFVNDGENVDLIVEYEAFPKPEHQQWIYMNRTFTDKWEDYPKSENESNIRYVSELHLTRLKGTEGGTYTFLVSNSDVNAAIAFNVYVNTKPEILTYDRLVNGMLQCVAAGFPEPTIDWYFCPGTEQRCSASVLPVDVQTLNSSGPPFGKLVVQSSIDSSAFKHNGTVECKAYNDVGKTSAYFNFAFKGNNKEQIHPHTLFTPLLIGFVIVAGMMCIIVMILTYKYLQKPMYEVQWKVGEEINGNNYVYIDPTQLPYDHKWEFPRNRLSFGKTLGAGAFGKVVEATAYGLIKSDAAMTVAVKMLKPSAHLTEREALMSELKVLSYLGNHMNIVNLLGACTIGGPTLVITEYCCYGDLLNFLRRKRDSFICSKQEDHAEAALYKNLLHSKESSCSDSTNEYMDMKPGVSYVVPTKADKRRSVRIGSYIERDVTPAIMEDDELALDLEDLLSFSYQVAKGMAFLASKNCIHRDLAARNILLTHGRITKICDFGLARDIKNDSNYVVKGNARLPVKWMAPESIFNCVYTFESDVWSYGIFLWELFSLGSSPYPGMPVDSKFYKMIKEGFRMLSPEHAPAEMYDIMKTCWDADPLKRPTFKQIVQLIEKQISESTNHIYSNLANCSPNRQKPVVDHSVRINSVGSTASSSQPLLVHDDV
Hepatocyte growth factor receptor (Homo sapiens), sequence (P08581 whole entry): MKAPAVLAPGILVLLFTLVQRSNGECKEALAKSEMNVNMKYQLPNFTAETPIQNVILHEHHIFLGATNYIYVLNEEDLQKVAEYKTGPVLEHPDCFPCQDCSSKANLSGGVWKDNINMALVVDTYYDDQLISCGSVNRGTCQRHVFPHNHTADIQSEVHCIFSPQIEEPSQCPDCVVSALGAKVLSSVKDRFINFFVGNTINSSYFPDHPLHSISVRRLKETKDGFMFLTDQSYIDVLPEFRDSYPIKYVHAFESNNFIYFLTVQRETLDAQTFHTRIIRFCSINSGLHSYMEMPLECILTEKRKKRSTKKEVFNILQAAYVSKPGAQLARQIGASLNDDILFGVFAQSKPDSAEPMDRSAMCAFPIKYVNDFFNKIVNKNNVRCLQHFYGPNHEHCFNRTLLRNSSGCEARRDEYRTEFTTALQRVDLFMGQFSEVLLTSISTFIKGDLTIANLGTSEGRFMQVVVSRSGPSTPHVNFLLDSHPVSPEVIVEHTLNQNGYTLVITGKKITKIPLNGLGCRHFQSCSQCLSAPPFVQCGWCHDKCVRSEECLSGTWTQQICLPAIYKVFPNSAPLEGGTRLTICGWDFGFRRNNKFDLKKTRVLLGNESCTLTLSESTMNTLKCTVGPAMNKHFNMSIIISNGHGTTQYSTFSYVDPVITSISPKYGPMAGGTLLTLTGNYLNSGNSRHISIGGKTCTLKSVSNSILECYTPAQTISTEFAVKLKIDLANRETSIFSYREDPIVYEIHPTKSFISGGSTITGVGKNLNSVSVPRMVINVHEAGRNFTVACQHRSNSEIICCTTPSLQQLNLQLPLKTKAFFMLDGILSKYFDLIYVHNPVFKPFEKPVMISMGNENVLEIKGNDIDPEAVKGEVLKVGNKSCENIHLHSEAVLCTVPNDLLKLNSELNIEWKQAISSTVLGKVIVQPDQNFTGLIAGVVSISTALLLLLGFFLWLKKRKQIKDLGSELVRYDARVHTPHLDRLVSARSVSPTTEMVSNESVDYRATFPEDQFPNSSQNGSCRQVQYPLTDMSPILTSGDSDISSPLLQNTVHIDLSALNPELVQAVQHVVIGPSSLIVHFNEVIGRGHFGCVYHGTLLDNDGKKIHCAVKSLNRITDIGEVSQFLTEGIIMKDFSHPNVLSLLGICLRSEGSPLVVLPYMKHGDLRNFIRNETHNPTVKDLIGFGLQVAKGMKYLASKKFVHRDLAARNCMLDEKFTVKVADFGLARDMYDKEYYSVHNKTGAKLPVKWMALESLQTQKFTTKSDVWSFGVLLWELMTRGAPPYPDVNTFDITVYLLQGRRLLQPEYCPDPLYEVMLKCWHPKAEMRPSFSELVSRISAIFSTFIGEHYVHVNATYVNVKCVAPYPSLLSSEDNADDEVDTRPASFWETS
Leukocyte tyrosine kinase receptor (Homo sapiens), sequence (P29376 whole entry): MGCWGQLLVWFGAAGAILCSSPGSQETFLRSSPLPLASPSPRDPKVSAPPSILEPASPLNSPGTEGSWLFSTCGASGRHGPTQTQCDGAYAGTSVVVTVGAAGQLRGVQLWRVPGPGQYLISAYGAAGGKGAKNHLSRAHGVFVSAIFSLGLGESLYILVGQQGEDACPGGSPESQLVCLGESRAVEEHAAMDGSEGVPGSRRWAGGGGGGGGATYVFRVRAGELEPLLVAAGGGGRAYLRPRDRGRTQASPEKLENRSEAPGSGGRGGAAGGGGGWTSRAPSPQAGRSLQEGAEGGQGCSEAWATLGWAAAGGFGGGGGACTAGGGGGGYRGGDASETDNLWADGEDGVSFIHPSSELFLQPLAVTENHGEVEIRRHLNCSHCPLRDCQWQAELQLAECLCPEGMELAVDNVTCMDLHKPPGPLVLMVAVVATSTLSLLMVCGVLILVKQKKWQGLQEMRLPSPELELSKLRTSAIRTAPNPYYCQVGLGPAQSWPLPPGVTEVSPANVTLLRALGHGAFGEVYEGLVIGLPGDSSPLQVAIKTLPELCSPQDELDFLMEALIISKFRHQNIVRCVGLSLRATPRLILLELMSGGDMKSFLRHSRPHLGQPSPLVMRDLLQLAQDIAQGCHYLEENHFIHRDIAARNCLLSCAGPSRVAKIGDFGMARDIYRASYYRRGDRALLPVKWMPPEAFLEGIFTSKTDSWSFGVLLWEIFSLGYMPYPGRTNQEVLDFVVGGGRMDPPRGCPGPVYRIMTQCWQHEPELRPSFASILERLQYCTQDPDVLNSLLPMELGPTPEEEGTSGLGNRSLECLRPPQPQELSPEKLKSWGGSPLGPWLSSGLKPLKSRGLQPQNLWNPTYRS
Tyrosine-protein kinase Lck (Homo sapiens), sequence (P06239 2-509 limits assumed): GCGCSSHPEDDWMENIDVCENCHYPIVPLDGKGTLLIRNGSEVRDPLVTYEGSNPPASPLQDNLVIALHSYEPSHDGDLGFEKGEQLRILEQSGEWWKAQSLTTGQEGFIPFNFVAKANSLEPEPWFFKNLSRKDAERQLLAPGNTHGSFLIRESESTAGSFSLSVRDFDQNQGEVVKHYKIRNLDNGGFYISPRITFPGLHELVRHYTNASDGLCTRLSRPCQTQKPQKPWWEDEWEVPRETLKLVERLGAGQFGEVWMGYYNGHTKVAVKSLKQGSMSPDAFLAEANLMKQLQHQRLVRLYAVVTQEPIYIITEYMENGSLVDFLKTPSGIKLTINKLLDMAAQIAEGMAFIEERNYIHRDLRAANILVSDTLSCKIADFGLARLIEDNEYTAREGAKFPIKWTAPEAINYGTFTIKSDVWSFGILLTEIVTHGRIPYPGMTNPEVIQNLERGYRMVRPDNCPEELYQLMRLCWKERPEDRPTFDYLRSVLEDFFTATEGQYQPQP
Mast/stem cell growth factor receptor Kit (Homo sapiens), sequence (P10721 whole entry): as the sequence (P10721 whole entry V560G) above, with G560V counted along it
Mast/stem cell growth factor receptor Kit (Homo sapiens), P10721 [T670I], sequence (P10721 whole entry T670I): as the sequence (P10721 whole entry V560G) above, with G560V, T670I counted along it
Mast/stem cell growth factor receptor Kit (Homo sapiens), P10721 [D816V], sequence (P10721 whole entry D816V): as the sequence (P10721 whole entry V560G) above, with G560V, D816V counted along it
Tyrosine-protein kinase Lyn (Homo sapiens), sequence (P07948 2-512 limits assumed): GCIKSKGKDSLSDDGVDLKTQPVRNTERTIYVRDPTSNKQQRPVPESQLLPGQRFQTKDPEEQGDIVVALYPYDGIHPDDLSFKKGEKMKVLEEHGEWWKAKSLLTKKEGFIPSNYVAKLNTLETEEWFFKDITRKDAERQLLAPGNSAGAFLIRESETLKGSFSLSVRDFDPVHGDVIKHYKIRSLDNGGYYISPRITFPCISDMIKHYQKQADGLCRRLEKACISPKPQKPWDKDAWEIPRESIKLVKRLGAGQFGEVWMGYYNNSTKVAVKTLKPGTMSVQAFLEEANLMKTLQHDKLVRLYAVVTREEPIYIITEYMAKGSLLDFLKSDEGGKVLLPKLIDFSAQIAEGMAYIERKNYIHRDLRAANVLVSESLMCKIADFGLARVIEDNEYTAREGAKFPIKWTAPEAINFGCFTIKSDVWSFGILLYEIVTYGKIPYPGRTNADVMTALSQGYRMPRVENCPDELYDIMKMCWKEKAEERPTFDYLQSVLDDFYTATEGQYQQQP

For `CC1=C(C(=O)Nc2ccc3[nH]nc(C)c3c2)C(c2ccc(C(F)(F)F)cc2)CC(=O)N1` (stereo not given), the inhibition in [1] is 2.22%; in experiment [2] it was 5.34%; in experiment [3], 1.99%; in experiment [4] it was -0.21%; in [5] it was 1.75%; in experiment [6] it was 0.71%. Moreover, the inhibition in experiment [7] was -0.03%; in experiment [8], 5.93%; in experiment [9], 18.8%; in experiment [10], 1.5%; in experiment [11] it was 3.55%; in experiment [12], 4.49%. Further, the inhibition in experiment [13] came out at 6.25%; in [14] it was 1.98%; in experiment [15] it was 3.89%; in experiment [16], 2.17%; in experiment [17], 5.55%; in experiment [18], 1.4%. The inhibition in [19] worked out at 17.3%; in experiment [20], 5.25%.

Turning to `CNC(=O)c1ncccc1Nc1nc(Nc2cc3c(cc2OC)CCCN3C(=O)CN(C)C)nc2[nH]ccc12`, the inhibition in [1] is 3.44%; in [2], 1.27%; in [3] it was 4.76%; in experiment [4], 3.12%; in experiment [5], 1.68%; in [6] it was -0.63%. Moreover, the inhibition in experiment [7] was found to be 0.67%; in experiment [8] it was 2.48%; in experiment [9], 4.71%; in experiment [10], 86.9%; in [11] it was 94.4%; in [12] it was 3.52%. In addition, the inhibition in experiment [13] is 4.53%; in experiment [14], 2.33%; in experiment [15], 3.27%; in experiment [16], 0.94%; in experiment [17] it was 4.5%; in experiment [18], 6.6%. Further, the inhibition turned out to be 10.1% in experiment [19] and 5.51% in experiment [20].

Regarding `CS(=O)(=O)CCNCc1ccc(-c2ccc3ncnc(Nc4ccc(OCc5ccccc5)cc4)c3c2)o1`, the inhibition stood at 8.96% in [1]; 2.54% in experiment [2]; 2.47% in [3]; 3.32% in experiment [4]; 4.61% in experiment [5]; 4.25% in [6]. The inhibition stood at 1.48% in experiment [7]; 4.19% in experiment [8]; 22% in [9]; 4.28% in [10]; 4.57% in experiment [11]; 4.79% in experiment [12]. Also, the inhibition in [13] is 9.83%; in experiment [14] it was 4.55%; in experiment [15], 8.36%; in [16], 7.16%; in [17], 43.7%; in experiment [18], -0.6%. The inhibition in experiment [19] came out at 4.43%; in experiment [20], 2.69%.

`CS(=O)(=O)CCNCc1ccc(-c2ccc3ncnc(Nc4ccc(OCc5cccc(C(F)(F)F)c5)cc4)c3c2)o1`: the inhibition is 11.4% in [1]; 2.25% in experiment [2]; 0.02% in [3]; 5.03% in experiment [4]; 5.44% in experiment [5]; -4.38% in experiment [6]. Moreover, the inhibition in [7] was -2.24%; in experiment [8], 3.86%; in [9] it was 7.98%; in [10] it was 5.96%; in experiment [11], 4.64%; in experiment [12] it was 4.67%. The inhibition was 5.36% in experiment [13]; -0.37% in experiment [14]; 2.74% in experiment [15]; 1.26% in experiment [16]; 7.4% in experiment [17]; 2.15% in experiment [18]. Moreover, the inhibition amounted to 4.91% in experiment [19] and 2.66% in experiment [20].

Consider `Cc1cc(O)cc(C)c1/C=C/c1cncc(C(=O)OC(C)(C)C)c1`, for which the inhibition in [1] is 85.7%; in experiment [2], 1.84%; in experiment [3] it was -1.16%; in [4], 4.32%; in [5], 2.87%; in [6] it was 2.94%. Besides, the inhibition was 18.4% in [7]; 4.23% in [8]; 26.8% in experiment [9]; 2.71% in [10]; 2.98% in experiment [11]; 13.7% in experiment [12]. The inhibition in experiment [13] came out at 57.2%; in [14], 13.6%; in [15], 53.4%; in experiment [16], 1.26%; in experiment [17] it was 2.87%; in experiment [18], 4.92%. The inhibition in experiment [19] came to 5.5%; in [20], 3.21%.
